Tb PYK inh: T. brucei pyruvate kinase inhibition; Q57TT1; TbPYK enzyme, Kinase-Glo Plus ATP luminescence, 45 min; Potency, µM (series often up to 76.8 µM), most hits filed as inhibitors; hit rate 0.12% among 410,000; AID 624173; active = well fitted curve in the direction sought with a large enough effect; inconclusive = small, poorly fitted or top-dose-only effect, or another doubt; inactive = no such curve, though single readings can be large; an effect the other way counts as inactive or inconclusive; also: nearly all actives have a fitted effect of over 50% in size
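Activity of T. brucei pyruvate kinase was followed by Kinase-Glo Plus luminescence after the enzyme reacted 45 min at room temperature with 130 uM ADP (final) and substrate. Test compounds were added before ADP at multiple concentrations.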
NS1 inh: blocks influenza NS1 protein function. Potency, µM (series often up to 46.1 µM). hit rate 0.4% among 270,000. AID 2326; also: actives are rising curves; nearly all actives have a fitted effect of over 50% in size
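A cell-based growth assay was used: compounds that relieve NS1-induced slow growth of budding yeast raise OD600. Assay medium was yeast nitrogen base with ammonium sulphate and -URA supplement, pH 6.0, with 2% galactose.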
SARS PLP yeast: blocks SARS-CoV papain-like protease in a yeast assay. S. cerevisiae expressing SARS-CoV PLpro, growth rescue. Potency, µM (series often up to 32.9 µM), usual class: activators. hit rate 0.19% among 330,000; also: nearly all actives have a fitted effect of over 55% in size
LmPK inhibitor: inhibitors of Leishmania mexicana pyruvate kinase | Q27686 | purified LmPK, Kinase-Glo ATP luminescence, 1 h | Potency, µM (doses to about 57.5 µM), hits mostly inhibitors | hit rate 0.37% among 290,000; active = well fitted curve in the direction sought with a large enough effect; inconclusive = small, poorly fitted or top-dose-only effect, or another doubt; inactive = no such curve, though single readings can be large; an effect the other way counts as inactive or inconclusive
Target sequence (Q27686 whole entry, looked up): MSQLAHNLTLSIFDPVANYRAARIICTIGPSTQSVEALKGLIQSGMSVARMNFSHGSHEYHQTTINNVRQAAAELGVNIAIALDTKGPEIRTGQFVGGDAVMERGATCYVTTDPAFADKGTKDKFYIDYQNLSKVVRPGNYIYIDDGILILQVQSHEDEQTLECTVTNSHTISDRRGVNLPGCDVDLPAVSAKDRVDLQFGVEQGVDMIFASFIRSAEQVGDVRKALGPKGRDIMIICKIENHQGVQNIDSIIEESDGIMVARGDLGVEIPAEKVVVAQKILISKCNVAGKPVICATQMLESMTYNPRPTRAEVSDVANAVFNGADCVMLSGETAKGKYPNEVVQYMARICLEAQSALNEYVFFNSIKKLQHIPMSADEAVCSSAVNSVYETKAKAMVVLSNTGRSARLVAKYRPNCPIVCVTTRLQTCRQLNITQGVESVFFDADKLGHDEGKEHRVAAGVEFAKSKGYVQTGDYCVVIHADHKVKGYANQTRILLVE
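Screened at intermediate enzyme activity to detect both inhibitors and activators: LmPK at 0.1 nM, with a 0.5 nM enzyme column as activation reference. PEP 0.5 mM, ADP 0.1 mM; ATP detected by luminescence after 1 h.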
Shiga toxin inh: Shiga toxin inhibition; Vero cells, Shiga toxin protein synthesis inhibition reporter; inhibition, % at 38.7 µM; hit rate 9.2% among 290,000; in the data active = inhibition mostly above about 28%, no sharp cut-off; inactive = mostly below about 43%
Cycloheximide cs: affects cycloheximide protein synthesis inhibition readout, counter-screen. cell reporter, cycloheximide protein synthesis inhibition counterscreen. max response, %. hit rate 12% among 300,000. AID 2314; in the data active = max response mostly above about 13%, no sharp cut-off; inactive = mostly below about 14%; also: read at 38.3 µM for the half of the compounds with a filed dose
Hits are given with their value; . = inactive; ? = inconclusive; / = no result given; [ ] = remark or other dose. The full list was thinned out, with hits kept by preference. Unless noted, calls follow the shape of the full dose curve.

SMILES | Tb PYK inh | NS1 inh | SARS PLP yeast | LmPK inhibitor | Shiga toxin inh | Cycloheximide cs
N#Cc1nc(/C=C/c2ccccc2)oc1NCCCN1CCOCC1 | . | . | . | . | 83.3 | 33.1
S=c1[nH]c(-c2ccccc2)cn1/N=C/c1cccc2ccccc12 | . | / | . | . | . | .
O=C(Cn1sc2ccccc2c1=O)Nc1ccc(Br)cc1 | 7.9µM | / | / | / | / | /
O=C(NCc1cccs1)c1noc2c1CCCCC2 | . | . | . | . | 54 | 23
O=C(Nc1nc(-c2cccs2)cs1)c1cccc(S(=O)(=O)N2CCCCC2)c1 | . | . | . | . | . | 18
COc1ccc(C2Nc3ccccc3C(=O)N2c2ccc(C)cc2)cc1Cn1nc(C)c([N+](=O)[O-])c1C (centres undefined) | . | . | . | . | . | 47
CCN(CC)C(=O)CCCSc1nnc(Nc2ccccc2F)s1 | . | / | . | . | 85 | 44
Cc1cc(N2CCCCC2)n2nc(C)c(-c3ccccc3)c2n1 | . | . | . | . | . | .
O=C(Cc1cccc2ccccc12)Nc1nc2ccccc2[nH]1 | . | . | . | . | . | .
O=C(Nc1cccc2cccnc12)c1cccc([N+](=O)[O-])c1 | . | . | . | . | 69.0 | 35.2
CCOc1ccc2nc(Cl)c(C3CC(c4ccccc4)=NN3C(=O)CCC(=O)O)cc2c1 (centres undefined) | . | / | / | / | / | /
CCn1c(/C=C\c2ccccc2C)nc2ccccc2c1=O | . | . | . | . | 82 | 23
O=C(Nc1ccc(O)c2c(=O)cc(-c3ccccc3Cl)oc12)c1cc(Cl)cc(Cl)c1 | / | / | / | / | . | .
CC(c1ccon1)N(C)Cc1cn[nH]c1-c1ccc(F)cc1F (centres undefined) | . | . | . | . | . | .
O=c1oc2c(CN3CCCCC3)c(O)ccc2cc1-c1nc2ccccc2[nH]1 | . | . | . | . | . | 12
O=C(CSCc1ccccc1Cl)NCCSc1ccccn1 | . | / | . | . | . | 21
CCN1CCSc2ccc(C(=O)NCc3cccc(F)c3)cc21 | . | . | . | . | . | .
C#CCOc1coc(COC(=O)c2ccccc2)cc1=O | . | . | . | . | . | 23
O=C(Nc1ccc2nsnc2c1)c1ccc2c(c1)OCO2 | . | . | . | . | 63.9 | 31.5
CCOC(=O)C1(Cc2ccc(OC)cc2)CCN(C(=O)CN2CCCCC2=O)CC1 | . | . | . | . | 25.6 | 16.7
OCCCCNCc1ccc(OCc2ccccc2Cl)cc1 | . | . | . | . | . | 24.7
Cc1cccc(OCC(=O)O/N=C(\N)c2ccccn2)c1C | . | . | . | . | 65 | 28
O=C(Cn1c(=O)n(Cc2ccco2)c(=O)c2oc3ccccc3c21)Nc1ccc(F)c(Cl)c1 | . | / | / | / | / | /
CCc1cc(C(=O)c2ccc(OC)cc2)c(N)s1 | . | . | . | . | . | .
CC(O)[C@H]1CNC(=O)C(=O)N1CC(C)(C)C (some centres undefined) | . | . | . | . | . | .
SMILES | Tb PYK inh | NS1 inh | SARS PLP yeast | LmPK inhibitor | Shiga toxin inh | Cycloheximide cs
N#C/C(=N\Nc1cccc(C(F)(F)F)c1)C(=O)c1ccsc1 | . | . | . | . | 94 | 68
COc1ccccc1N1CCN(c2c(CN3CCCC3)c(=O)oc3ccccc23)CC1 | . | / | / | / | / | /
CCc1ccc(C2CC(c3ccco3)=NN2S(C)(=O)=O)cc1 (centres undefined) | . | . | . | 12.6µM | 82.8 | 45.4
Cc1ccc(CSCC(=O)N2CCN(c3ccccc3F)CC2)cc1 | . | / | / | / | / | /
O=C(Nc1cccnc1N1CCOCC1)c1cc2ccccc2oc1=O | . | . | . | . | 47.1 | 26.1
COC(=O)C(C)n1cnc2c(nnn2-c2cccc(OC)c2)c1=O (centres undefined) | . | . | . | . | 41.0 | 19.7
CCOc1ccc(-c2c(C)nn3c(C)c(C(=O)NCc4ccc(Cl)cc4)cnc23)cc1OCC | . | / | / | / | / | /
Cc1cc(C(=O)CSc2ncnc3ccccc23)c(C)n1C1CC1 | . | / | . | / | / | /
Cc1ccc(S(=O)(=O)N(Cc2cc3cc4c(cc3[nH]c2=O)OCCO4)CC2CCCO2)cc1 (centres undefined) | . | . | . | . | . | .
CCOc1ccc(C(=O)N[C@H](C(=O)NC2CCCCC2)C(C)C)cc1 | . | / | / | / | / | /
COc1ccc(OC)c(NC(=O)CN2C(=O)CC(C)Sc3ccccc32)c1 (centres undefined) | . | / | / | / | / | /
CC(=O)N(C(C)=O)c1ncn(C)c1S(=O)(=O)Nc1ccccc1 | . | / | / | / | / | /
Cc1cccc(OCc2nnc(SC(C)C(=O)O)n2-c2ccccc2)c1 (centres undefined) | . | . | . | . | / | .
CCn1cc(CNC(=O)c2ccc3nc(Cc4ccc(OC)cc4)oc3c2)cn1 | . | . | . | . | . | 19.8
CCc1cc(C(=O)Nc2ccc(OC)nc2)sc1C | . | / | . | / | / | /
CCCCN1CC(=O)N2[C@H]3c4ccccc4OC[C@@H]3[C@H](C(=O)OCC)[C@]2(C)C1=O | . | / | . | / | / | /
Cc1ccc(-c2noc(-c3ccccc3Br)n2)cc1 | . | . | . | . | 65.1 | 35.5
CC(=O)c1cccc(NC(=O)NCCc2c[nH]c3ccccc23)c1 | . | . | . | . | . | 12.0
COc1ccc(-c2nnc3sc(-c4ccc(Br)o4)nn23)cc1OC | / | . | . | . | . | .
O=C(Nc1ccccc1F)n1ncc2cc(Cl)ccc21 | . | . | . | . | . | 12
COc1ccccc1C(=O)NCCC(=O)Nc1cccc(C)n1 | . | . | . | . | . | 22
Cn1c(=NC(=O)CS(=O)(=O)c2ccccc2)sc2ccccc21 | . | / | . | / | / | /
Cc1cc(=O)c2cc(C(=O)c3ccccc3)ccc2[nH]1 | . | . | . | . | . | 9.4
O=C(Nc1ccccc1)c1nccn1Cc1ccc(F)cc1 | . | / | . | . | 63.6 | 28.0
Cn1c(=O)nc2n(-c3ccc(Cl)c(Cl)c3)c3cc(Cl)ccc3cc-2c1=O | . | / | / | / | / | /
SMILES | Tb PYK inh | NS1 inh | SARS PLP yeast | LmPK inhibitor | Shiga toxin inh | Cycloheximide cs
Cc1ccc(CS(=O)(=O)c2ncc(Cl)c(C(=O)Nc3ccc(OC(F)F)cc3)n2)cc1 | . | . | . | . | . | 17
Cc1ccccc1N=C1NC(=O)CS1 | . | . | . | . | . | .
Cc1noc(-c2ccc(-c3noc(-c4ccc(Cl)cc4)n3)cc2)n1 | . | / | / | / | / | /
COc1ccc(-c2cc(C(=O)N/N=C/c3cccnc3)c3ccccc3n2)cc1 | . | . | . | . | . | 27.0
O=C(c1cc2c(s1)CCCC2)N1CCN(c2ccccc2)CC1 | . | / | . | . | 151 | 24
COc1ccccc1CNc1nc(C)c(C(=O)N(C)C)s1 | . | . | . | . | . | .
Cc1cc(/C=N\NC(=O)COc2cccc3cccnc23)c(C)n1-c1ccc(Br)cc1 | . | . | . | . | . | .
O=C1CS/C(=N\N=C\c2ccco2)N1c1ccccc1 | . | . | . | . | . | 15
N/C(Cc1cccs1)=N\OC(=O)COc1ccc(Br)cc1 | . | . | . | . | . | 30
CCn1cc(CNC(=O)c2ccc3nc(Cc4ccccc4F)oc3c2)cn1 | . | ? | . | . | . | 31.7
CC1=C(C(=O)Nc2ccc(CC(=O)NCc3ccc(OC(C)C)cc3)cc2)SCCO1 | . | . | . | . | 81.6 | 41.6
CCN(C(=O)COC(=O)c1cc(=O)c2ccccc2o1)c1c(N)n(Cc2ccccc2)c(=O)[nH]c1=O | . | / | . | / | / | /
Cc1ccc(-c2nc3cccnc3s2)cc1NS(C)(=O)=O | . | . | . | . | 62 | 33
Cc1ccc(-c2nc3cccnc3s2)cc1NC(=O)C(C)C | . | / | / | / | / | /
COc1cccc(NC(=O)Cn2cc(C(=O)c3ccco3)c3ccccc32)c1 | . | / | / | / | / | /
O=C(C=Cc1cccc(O)c1)c1ccccc1O | . | / | / | / | / | /

Screens (PubChem)
